# Reference: PubChem BioAssay
# Calls of active or inactive are those of the source.
# How the values were obtained:
# [1] = small molecules captured by biotinylated probe aFSTL3 – biochemical, small-molecule microarray, fluorescence 635/667, stem cell growth factor project, primary screen (AID 1064); conditions: higher = more signal;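 also: measures binding of the biotinylated anti-FSTL3 antibody to printed compounds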
# [2] = binders from COS7 lysate, DM2A8 probe, primary screen, torsin A project, cell lysate, small-molecule microarray, fluorescence 635/667 (AID 1065); conditions: higher = more signal, COS7 lysate expressing mutant human TOR1A
# [3] = small molecules captured by biotinylated probe aFGF2 – biochemical, small-molecule microarray, fluorescence 635/667, stem cell growth factor project, primary screen (AID 1067); conditions: higher = more signal;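 also: measures binding of biotinylated aFGF2 protein to printed compounds on slides; z-score merges feature fluorescence and signal-to-noise across triplicate slides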
# [4] = small molecules captured by biotinylated probe aFGF10 – biochemical, small-molecule microarray, fluorescence 635/667, stem cell growth factor project, primary screen (AID 1071); conditions: higher = more signal;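 also: score merges 667 nm spot intensity and signal to noise from triplicate slides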
# [5] = target: Neurogenic locus notch homolog protein 2 (Homo sapiens) (UniProt Q04721); assay: small molecules binding Notch2 protein – biochemical, small-molecule microarray, 635 nm fluorescence, stem cell growth factors, primary screen (AID 1073); conditions: higher = more signal
# [6] = target: Pro-neuregulin-1, membrane-bound isoform (Homo sapiens) (UniProt Q02297); assay: small molecules binding neuregulin-1 protein – biochemical, small-molecule microarray, fluorescence 635/667, psychiatric disease protein project, primary screen (AID 1075); conditions: NRG1 binding, 635 nm fluorescence, higher = more signal;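 also: score combines 667 nm spot fluorescence with signal to noise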
# Chain of Pro-neuregulin-1, membrane-bound isoform (Homo sapiens) (Q02297 whole entry, looked up, the tested form may be a part, canonical isoform): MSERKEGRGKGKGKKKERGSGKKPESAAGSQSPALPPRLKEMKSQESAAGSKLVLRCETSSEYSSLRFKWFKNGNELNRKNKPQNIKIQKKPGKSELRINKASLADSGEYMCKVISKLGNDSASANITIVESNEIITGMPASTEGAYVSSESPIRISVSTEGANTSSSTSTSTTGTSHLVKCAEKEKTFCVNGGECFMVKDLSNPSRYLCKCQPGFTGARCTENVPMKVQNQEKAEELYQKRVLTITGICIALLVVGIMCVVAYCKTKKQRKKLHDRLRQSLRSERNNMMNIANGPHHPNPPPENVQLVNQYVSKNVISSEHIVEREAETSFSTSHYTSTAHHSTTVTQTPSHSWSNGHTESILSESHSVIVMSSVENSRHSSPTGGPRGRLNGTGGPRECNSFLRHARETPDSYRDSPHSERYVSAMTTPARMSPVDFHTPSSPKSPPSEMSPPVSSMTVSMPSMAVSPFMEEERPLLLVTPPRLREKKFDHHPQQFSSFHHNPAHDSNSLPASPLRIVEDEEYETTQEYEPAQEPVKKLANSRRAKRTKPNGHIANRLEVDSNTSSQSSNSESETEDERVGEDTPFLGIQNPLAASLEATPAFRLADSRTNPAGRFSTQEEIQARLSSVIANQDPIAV
# [7] = system: Neuregulin-1 EGF-like domain; assay: small molecules binding NRG1 EGF domain – biochemical, small-molecule microarray, 635 nm fluorescence, primary screen (AID 1081); conditions: higher = more signal;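 also: binding of the protein to compounds printed on small-molecule microarray slides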
# [8] = FRG1 expression reporter modulators in myotubes – cell-based, C2C12 myotubes, firefly/Renilla luciferase, luminescence, FRG1 inhibition for FSHD, primary screen (AID 1084); conditions: FRG1 promoter luciferase, higher = more signal, called active from +8 up or from −8 down
# [9] = small molecules captured by biotinylated probe aFST – biochemical, small-molecule microarray, fluorescence 635/667, stem cell growth factor project, primary screen (AID 1086); conditions: higher = more signal;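 also: score merges 667 nm fluorescence with signal-to-noise of each printed compound spot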
# [10] = binders of probe aHhip on microarray, primary screen, stem cell growth factor project, biochemical, small-molecule microarray, fluorescence 635/667 (AID 1087); conditions: higher = more signal;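 also: score merges spot fluorescence at 667nm with spot signal to noise ratio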
# [11] = system: PRMT1 (protein arginine N-methyltransferase 1); assay: small molecules binding arginine methyltransferase PRMT1 – biochemical, small-molecule microarray, 635 nm fluorescence, primary screen (AID 1088); conditions: higher = more signal;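 also: binding of Prmt1 protein to compounds spotted on small-molecule microarray slides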
# [12] = growth effects on S. cerevisiae YJM789 – YJM789 clinical isolate, OD600, 24 h, basal, primary screen (AID 1089); conditions: higher = more signal, called active from +8 up or from −8 down;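 also: growth of clinical yeast isolate S. cerevisiae YJM 789 seeded 1000 cells per well; test concentration not given here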
# [13] = S. pombe growth modifiers, basal conditions – strain 972, OD600, 24 h, no modulator, primary screen (AID 1090);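 also: basal condition with compound alone and no growth modifier present; test concentration not given here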; conditions: S. pombe 972 growth, higher = more signal, called active from +8 up or from −8 down
# [14] = budding yeast growth modifiers under rapamycin – strain BY4716, OD600, 96 h, primary screen (AID 1091); also: test concentration not given here; conditions: S. cerevisiae BY4716 + rapamycin, higher = more signal, called active from +8 up or from −8 down
# [15] = target: Torsin-1A-interacting protein 2 (Homo sapiens) (UniProt Q8NFQ8); assay: small molecules binding lysate-expressed LULL1 – cell lysate, human LULL1 lysate, 635/667 nm fluorescence, primary screen (AID 1092); conditions: small-molecule microarray, hLULL1 lysate binding, 635 nm fluorescence; higher = more signal;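 also: probe is lysate of COS7 cells overexpressing human LULL1; score merges per-feature 667 nm fluorescence with signal-to-noise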
# Chain of Torsin-1A-interacting protein 2 (Homo sapiens) (Q8NFQ8 whole entry, looked up): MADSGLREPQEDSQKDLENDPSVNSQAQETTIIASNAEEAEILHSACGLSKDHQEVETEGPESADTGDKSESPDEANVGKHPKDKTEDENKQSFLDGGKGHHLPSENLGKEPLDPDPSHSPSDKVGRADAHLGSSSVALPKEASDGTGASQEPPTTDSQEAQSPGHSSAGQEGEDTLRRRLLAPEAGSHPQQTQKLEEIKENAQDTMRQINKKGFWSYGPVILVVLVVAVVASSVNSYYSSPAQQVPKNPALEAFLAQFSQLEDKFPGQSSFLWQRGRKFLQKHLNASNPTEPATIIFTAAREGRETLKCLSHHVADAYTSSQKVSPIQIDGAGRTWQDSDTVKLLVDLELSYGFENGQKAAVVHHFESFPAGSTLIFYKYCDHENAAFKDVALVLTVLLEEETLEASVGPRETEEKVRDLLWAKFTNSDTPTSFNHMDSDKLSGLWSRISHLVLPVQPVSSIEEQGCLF
# [16] = optical density change of DRC41 E. coli – strain DRC41, OD650, 24 h, E. coli filamentation project, primary screen (AID 1093);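 also: MC1000 strain lacking acrAB efflux and sulA so SOS filamentation is blocked; test concentration not given here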; conditions: E. coli DRC41 growth, higher = more signal, called active from +8 up or from −8 down
# [17] = probe aLefty2 binding to arrayed compounds – biochemical, biotinylated probe, 635/667 nm fluorescence, primary screen (AID 1094); conditions: small-molecule microarray, higher = more signal;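 also: score merges spot fluorescence near 667 nm with spot signal-to-noise ratio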
# [18] = system: Noggin (protein binding on small-molecule microarray); assay: small molecules binding Noggin protein – biochemical, 635/667 nm fluorescence, primary screen (AID 1095); conditions: 635 nm fluorescence, higher = more signal;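 also: score merges 667 nm feature fluorescence with signal to noise over triplicate slides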
# [19] = target: Neurogenic locus notch homolog protein 3 (Homo sapiens) (UniProt Q9UM47); assay: small molecules binding NOTCH3 protein – biochemical, 635/667 nm fluorescence, primary screen (AID 1096); conditions: small-molecule microarray, 635 nm fluorescence, higher = more signal
# Chain of Neurogenic locus notch homolog protein 3 (Homo sapiens) (Q9UM47 whole entry, looked up): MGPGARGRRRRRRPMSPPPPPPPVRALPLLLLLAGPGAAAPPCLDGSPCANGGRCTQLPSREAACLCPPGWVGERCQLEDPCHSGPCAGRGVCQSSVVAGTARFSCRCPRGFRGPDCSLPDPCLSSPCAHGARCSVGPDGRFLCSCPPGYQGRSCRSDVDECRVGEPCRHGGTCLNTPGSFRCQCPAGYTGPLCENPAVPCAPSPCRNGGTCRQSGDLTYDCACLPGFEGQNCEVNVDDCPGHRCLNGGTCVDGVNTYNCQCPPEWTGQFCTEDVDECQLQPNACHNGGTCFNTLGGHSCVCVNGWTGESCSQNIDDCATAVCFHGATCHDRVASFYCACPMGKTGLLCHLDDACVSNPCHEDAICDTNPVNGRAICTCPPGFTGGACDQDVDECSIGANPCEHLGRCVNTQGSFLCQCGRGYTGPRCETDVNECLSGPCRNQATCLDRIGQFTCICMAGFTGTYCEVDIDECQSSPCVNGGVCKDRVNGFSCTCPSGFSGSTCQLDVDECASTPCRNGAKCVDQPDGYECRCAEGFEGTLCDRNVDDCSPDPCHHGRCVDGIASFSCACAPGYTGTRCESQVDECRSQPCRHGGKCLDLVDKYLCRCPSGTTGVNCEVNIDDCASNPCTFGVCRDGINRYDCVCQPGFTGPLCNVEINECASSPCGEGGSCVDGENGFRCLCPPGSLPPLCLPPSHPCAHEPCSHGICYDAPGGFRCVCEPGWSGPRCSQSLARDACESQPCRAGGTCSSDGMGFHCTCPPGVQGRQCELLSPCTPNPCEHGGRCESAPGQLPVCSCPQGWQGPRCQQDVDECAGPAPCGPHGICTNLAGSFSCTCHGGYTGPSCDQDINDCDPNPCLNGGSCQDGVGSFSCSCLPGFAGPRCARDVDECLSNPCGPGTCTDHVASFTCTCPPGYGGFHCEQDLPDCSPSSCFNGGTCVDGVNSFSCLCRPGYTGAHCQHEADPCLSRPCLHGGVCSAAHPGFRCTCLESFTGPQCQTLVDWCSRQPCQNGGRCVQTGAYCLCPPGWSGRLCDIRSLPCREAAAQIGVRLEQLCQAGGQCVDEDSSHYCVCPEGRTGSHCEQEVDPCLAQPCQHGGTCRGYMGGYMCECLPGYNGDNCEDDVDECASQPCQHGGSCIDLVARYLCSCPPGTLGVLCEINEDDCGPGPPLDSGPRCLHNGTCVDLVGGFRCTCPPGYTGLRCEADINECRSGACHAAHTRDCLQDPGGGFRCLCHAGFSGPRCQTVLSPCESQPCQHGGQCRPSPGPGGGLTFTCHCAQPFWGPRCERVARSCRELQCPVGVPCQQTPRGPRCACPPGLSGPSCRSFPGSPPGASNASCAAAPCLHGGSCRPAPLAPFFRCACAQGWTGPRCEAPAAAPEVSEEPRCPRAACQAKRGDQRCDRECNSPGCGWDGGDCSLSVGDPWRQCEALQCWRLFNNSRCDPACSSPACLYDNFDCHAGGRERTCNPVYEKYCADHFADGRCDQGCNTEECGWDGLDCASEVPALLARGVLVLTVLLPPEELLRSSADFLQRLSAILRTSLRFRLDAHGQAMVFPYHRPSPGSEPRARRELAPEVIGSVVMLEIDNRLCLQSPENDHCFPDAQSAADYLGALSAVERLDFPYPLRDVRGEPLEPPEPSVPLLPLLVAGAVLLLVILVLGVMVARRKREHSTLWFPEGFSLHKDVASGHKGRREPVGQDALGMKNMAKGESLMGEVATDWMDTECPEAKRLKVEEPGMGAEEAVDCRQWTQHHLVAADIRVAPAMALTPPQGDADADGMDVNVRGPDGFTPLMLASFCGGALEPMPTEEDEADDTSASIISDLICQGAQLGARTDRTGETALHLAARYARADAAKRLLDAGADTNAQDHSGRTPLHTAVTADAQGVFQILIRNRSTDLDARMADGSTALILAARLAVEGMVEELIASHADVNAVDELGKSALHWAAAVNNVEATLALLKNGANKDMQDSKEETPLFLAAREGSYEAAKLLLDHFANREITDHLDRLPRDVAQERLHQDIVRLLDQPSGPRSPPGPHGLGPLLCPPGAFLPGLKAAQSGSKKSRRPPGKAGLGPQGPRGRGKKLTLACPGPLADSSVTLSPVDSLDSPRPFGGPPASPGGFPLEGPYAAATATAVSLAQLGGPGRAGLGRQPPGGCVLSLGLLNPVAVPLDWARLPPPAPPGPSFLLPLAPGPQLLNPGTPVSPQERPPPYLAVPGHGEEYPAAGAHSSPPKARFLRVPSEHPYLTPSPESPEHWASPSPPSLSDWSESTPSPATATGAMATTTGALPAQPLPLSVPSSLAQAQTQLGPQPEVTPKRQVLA
# [20] = probe aEGFR binding to arrayed compounds – biochemical, biotinylated probe, 635/667 nm fluorescence, primary screen (AID 1097); conditions: small-molecule microarray, higher = more signal;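 also: probe is a biotinylated anti-EGFR antibody binding compounds printed on slides; score combines fluorescence near 667 nm and signal to noise of each spot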
SMILES,composite z-score [1],composite z-score [2],composite z-score [3],composite z-score [4],composite z-score [5],composite z-score [6],composite z-score [7],z-score [8],composite z-score [9],composite z-score [10],composite z-score [11],z-score [12],z-score [13],z-score [14],composite z-score [15],z-score [16],composite z-score [17],composite z-score [18],composite z-score [19],composite z-score [20]
C=CC[C@@]1(C(=O)NCC(O)CO)N=C(c2ccc(OCCCO)cc2)O[C@@H]1c1ccccc1N=[N+]=[N-] (stereo not given in full),0.638,1.22,0.0485,0.12,0.579,1.71,1.3,3.08 (inactive),1.39,0.158,1.18,-0.711 (inactive),-1.89 (inactive),0.068 (inactive),3.79,1.01 (inactive),0.208,0.84,1.04,0.0376
CC(C)(C)N1CC=CC23O[C@@H]4C=CCOC(=O)[C@@H]4[C@H]2C(=O)N(CCCCCO)[C@@H]3C1=O (stereo not given in full),0.469,-0.555,-0.159,-0.335,-1.38,0.978,1.33,0.952 (inactive),0.411,-0.339,-0.396,-0.256 (inactive),-0.0499 (inactive),-0.177 (inactive),0.735,0.385 (inactive),-0.215,-0.617,-0.374,-0.224
CC(C)N1C(=O)c2ccccc2[C@@H](C(=O)NCCCN(C)C)[C@@H]1c1ccc(CO)cc1,0.878,-0.194,-0.0502,-0.086,0.102,1.78,1.11,0.0159 (inactive),0.908,0.0066,-0.468,-0.545 (inactive),-0.672 (inactive),-0.181 (inactive),1.3,-1.04 (inactive),0.196,-0.879,-0.807,-0.0435
C=C(COC)/C(=C/C[C@H](OC(=O)c1ccncc1)c1cccc(OCCO)c1)c1cc(C(=O)OC)ccc1OC,-0.282,0.635,-0.116,0.783,0.0724,0.555,1.27,-0.889 (inactive),-0.0832,0.0505,1.48,0.447 (inactive),-1.01 (inactive),-0.429 (inactive),1.95,0.973 (inactive),-0.128,0.604,0.679,-0.139
[N-]=[N+]=Nc1ccccc1C[C@]1(C(=O)NCCN2CCOCC2)N=C(c2ccc(OCCCO)cc2)O[C@H]1c1ccccc1,-0.283,0.309,-0.085,0.271,1.05,1.07,1.25,-0.897 (inactive),0.892,0.0373,1.31,3.66 (inactive),-1.17 (inactive),-1.78 (inactive),3.24,0.681 (inactive),0.0029,0.599,0.482,0.0756
CCN(CC)c1ccc(N2CC=CC34O[C@@H]5/C=C\CCCOC(=O)C5[C@H]3C(=O)N(C(CO)C(C)C)[C@@H]4C2=O)cc1 (stereo not given in full),0.0964,-1.2,-0.159,-0.381,-0.686,1.78,0.897,0.455 (inactive),-0.406,0.0142,0.0395,0.803 (inactive),-0.193 (inactive),-0.0204 (inactive),2.03,-0.309 (inactive),-0.168,-0.708,-0.0981,-0.198
CC(C)C(=C=CC[C@H](O)c1ccccc1OCCO)C[C@H](O)c1ccccn1,-0.102,1.51,-0.125,0.486,0.695,1.66,1.36,-1.68 (inactive),0.164,-0.201,0.813,0.241 (inactive),-0.709 (inactive),-0.365 (inactive),2.27,0.662 (inactive),0.0374,0.247,0.719,0.151
COCCOC(=O)N1C(=O)[C@@]2(c3cc(C#CCNC(N)=O)ccc31)[C@H](c1ccccc1OCCO)N1[C@H](c3ccccc3)[C@H](c3ccccc3)OC(=O)[C@H]1[C@@H]2C(N)=O,-0.309,0.092,-0.171,0.244,0.77,0.429,0.874,-1.33 (inactive),0.477,-0.284,1.55,1.86 (inactive),1.59 (inactive),3.25 (inactive),-0.0889,-0.244 (inactive),-0.0823,1.1,1.09,-0.0512
[N-]=[N+]=NCc1ccccc1[C@@H]1OC(c2ccc(OCCCO)cc2)=N[C@]1(Cc1ccccc1N=[N+]=[N-])C(=O)NCc1ccccc1,-0.253,0.485,-0.0287,0.272,1.15,0.612,1.05,-1.66 (inactive),0.221,-0.113,1.55,1.1 (inactive),1.44 (inactive),8.41 (active),2.45,-0.911 (inactive),0.139,0.646,1.13,0.123
Cc1ccc([C@H]2C(C(=O)O)=C[C@@H](C)N2S(=O)(=O)c2ccc(C)cc2)cc1,0.247,-0.36,-0.0867,-0.337,-0.0054,1.52,0.962,-0.282 (inactive),-0.882,-0.201,0.896,-0.495 (inactive),-0.812 (inactive),-0.422 (inactive),3.71,-0.291 (inactive),0.0754,-0.24,-0.546,-0.165
